Records with an inconclusive call do not appear. The source made the active and inactive calls. The calls were made as follows, unless noted: active = hit-call score of the fitted dose curve at least 0.9, where 1 is the maximum; inconclusive = response in the unintended direction; inactive = score below 0.9.
Experiments:
[1] = target: Thyroid hormone receptor alpha (Rattus norvegicus) + Thyroid hormone receptor beta (Rattus norvegicus) (UniProt P18113+P63059); assay: TOX21_TR_LUC_GH3_Agonist_Followup: Tox21 GH3 Thyroid Hormone Receptor Agonism Luciferase Follow-Up Assay (AID 2283939)
Thyroid hormone receptor alpha (Rattus norvegicus) + Thyroid hormone receptor beta (Rattus norvegicus), sequence (P63059 whole entry, looked up): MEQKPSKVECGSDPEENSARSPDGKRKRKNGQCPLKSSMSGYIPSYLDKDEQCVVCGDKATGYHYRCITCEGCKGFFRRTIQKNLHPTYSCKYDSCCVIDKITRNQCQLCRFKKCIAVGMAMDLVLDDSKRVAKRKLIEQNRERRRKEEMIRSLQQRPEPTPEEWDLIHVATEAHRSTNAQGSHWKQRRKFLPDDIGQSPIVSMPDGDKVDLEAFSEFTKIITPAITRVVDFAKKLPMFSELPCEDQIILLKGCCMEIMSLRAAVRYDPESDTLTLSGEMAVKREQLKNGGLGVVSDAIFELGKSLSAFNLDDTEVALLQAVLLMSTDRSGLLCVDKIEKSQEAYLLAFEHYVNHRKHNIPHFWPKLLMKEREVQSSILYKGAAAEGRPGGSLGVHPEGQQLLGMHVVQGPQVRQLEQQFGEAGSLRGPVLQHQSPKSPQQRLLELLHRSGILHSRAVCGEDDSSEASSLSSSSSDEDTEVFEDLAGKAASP
Thyroid hormone receptor alpha (Rattus norvegicus) + Thyroid hormone receptor beta (Rattus norvegicus), sequence (P18113 whole entry, looked up): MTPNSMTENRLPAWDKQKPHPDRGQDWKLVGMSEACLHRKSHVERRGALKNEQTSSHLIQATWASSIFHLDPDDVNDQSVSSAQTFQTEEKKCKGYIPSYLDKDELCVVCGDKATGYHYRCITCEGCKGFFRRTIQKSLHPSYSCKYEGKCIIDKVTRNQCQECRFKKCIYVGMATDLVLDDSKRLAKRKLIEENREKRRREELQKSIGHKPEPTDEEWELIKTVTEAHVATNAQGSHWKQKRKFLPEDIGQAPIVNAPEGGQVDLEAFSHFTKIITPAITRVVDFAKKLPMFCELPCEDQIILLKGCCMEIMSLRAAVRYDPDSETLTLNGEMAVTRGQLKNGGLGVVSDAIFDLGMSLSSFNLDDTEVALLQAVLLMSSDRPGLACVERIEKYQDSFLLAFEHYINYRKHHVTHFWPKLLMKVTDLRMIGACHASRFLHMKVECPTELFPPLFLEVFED
How it was run: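 Agonist-mode confirmatory run: 15 concentrations (5 nM to 92 uM final) on GH3 rat pituitary cells, 24 h at 37C/5% CO2, T3 as positive control. Luminescence read with ONE-Glo after 30 min.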

THRA (gene 7067) = THRA (gene 7067) (UniProt P10827); assay: TOX21_TRA_COA_Agonist_Followup_ratio: Tox21 Thyroid Hormone Receptor alpha Agonism through Coactivator Recruitment Follow-Up Assay, Ratio (AID 2283948; active = hit-call score of the fitted dose curve at least 0.9, where 1 is the maximum; inactive = score below 0.9)
THRA (gene 7067), sequence (P10827 whole entry, looked up, the tested form may be a part): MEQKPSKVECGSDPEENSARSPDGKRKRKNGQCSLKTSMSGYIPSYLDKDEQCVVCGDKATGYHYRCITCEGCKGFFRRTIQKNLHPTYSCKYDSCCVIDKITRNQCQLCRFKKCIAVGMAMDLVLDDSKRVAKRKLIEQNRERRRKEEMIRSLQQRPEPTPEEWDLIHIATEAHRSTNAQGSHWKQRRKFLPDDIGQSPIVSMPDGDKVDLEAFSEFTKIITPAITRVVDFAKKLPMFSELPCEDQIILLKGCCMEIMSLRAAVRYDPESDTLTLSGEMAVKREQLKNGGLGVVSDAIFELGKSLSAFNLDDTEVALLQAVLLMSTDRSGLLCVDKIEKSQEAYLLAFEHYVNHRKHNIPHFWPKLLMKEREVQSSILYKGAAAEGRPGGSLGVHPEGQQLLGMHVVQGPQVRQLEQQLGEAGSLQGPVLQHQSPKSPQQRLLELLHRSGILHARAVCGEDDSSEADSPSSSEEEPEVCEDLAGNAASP
How it was run: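 Read-out is the 520/495 nm emission ratio (ex 340 nm), scaled between DMSO-only wells as 0% and T3 wells as 100%. It reflects fluorescein-SRC-2 peptide recruitment to GST-TRα LBD detected via terbium anti-GST antibody.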

THRB (gene 7068) [2] = target: THRB (gene 7068) (UniProt P10828); assay: TOX21_TRB_BLA_Agonist_Followup_ratio: Tox21 Thyroid Hormone Receptor beta Agonism Beta-lactamase (BLA) Follow-Up Assay, Ratio (AID 2283954)
THRB (gene 7068), sequence (P10828 whole entry, looked up, the tested form may be a part): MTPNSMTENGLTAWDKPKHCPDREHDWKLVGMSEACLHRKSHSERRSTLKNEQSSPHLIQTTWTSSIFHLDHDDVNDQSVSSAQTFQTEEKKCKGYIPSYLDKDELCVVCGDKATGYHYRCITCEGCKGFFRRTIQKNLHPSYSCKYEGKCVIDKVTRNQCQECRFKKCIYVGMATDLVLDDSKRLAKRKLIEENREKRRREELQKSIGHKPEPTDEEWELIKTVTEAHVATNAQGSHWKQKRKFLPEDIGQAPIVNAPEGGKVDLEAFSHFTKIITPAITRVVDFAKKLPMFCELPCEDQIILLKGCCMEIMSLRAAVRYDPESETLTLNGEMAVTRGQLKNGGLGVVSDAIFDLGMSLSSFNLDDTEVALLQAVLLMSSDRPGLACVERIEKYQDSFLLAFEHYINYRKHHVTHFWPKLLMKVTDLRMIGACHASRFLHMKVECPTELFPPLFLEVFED
How it was run: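 Agonist mode: compounds (11-point, triplicate) incubated 18 h with HEK293T cells carrying GAL4-DBD/human TRβ-LBD and UAS-β-lactamase. Blue/green (460/530 nm) FRET ratio read after 2 h CCF4-AM loading; CellTiter-Glo viability run in the same plates.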

[3] = TOX21_TRB_BLA_Agonist_Followup_viability: Viability Assessment in the Tox21 Thyroid Hormone Receptor beta Agonism Beta-lactamase (BLA) Follow-Up Assay (AID 2283956)
How it was run: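 Viability was read as CellTiter-Glo luminescence in the same wells as the TRb-bla agonist read-out. HEK293T GAL4-TRb LBD cells were treated for 18 h (37C, 5% CO2) at 11 concentrations in triplicate. Fits were bidirectional versus DMSO baseline.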

THRB (gene 7068) [4] = target: THRB (gene 7068) (UniProt P10828); assay: TOX21_TRB_COA_Agonist_Followup_ratio: Tox21 Thyroid Hormone Receptor beta Agonism through Coactivator Recruitment Follow-Up Assay, Ratio (AID 2283963; active = hit-call score of the fitted dose curve at least 0.9, where 1 is the maximum; inactive = score below 0.9)
How it was run: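 First, the GST-fused TRβ ligand-binding domain (5.0 nM) was incubated with test compound in 0.10% BSA. Next, fluorescein-tagged SRC-2 peptide (200 nM) and terbium anti-GST antibody (2 nM) were added. Finally, TR-FRET emission ratios were normalized against DMSO and T3 controls.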

[5] = target: Retinoic acid receptor RXR-alpha (Homo sapiens) (UniProt P19793); assay: TOX21_TR_RXR_BLA_Agonist_Followup_ratio: Tox21 Thyroid Hormone Receptor beta Retinoid X Receptor alpha (RXRa) Agonism Beta-lactamase (BLA) Follow-Up Assay, Ratio (AID 2283968)
Retinoic acid receptor RXR-alpha (Homo sapiens), sequence (P19793 whole entry, looked up): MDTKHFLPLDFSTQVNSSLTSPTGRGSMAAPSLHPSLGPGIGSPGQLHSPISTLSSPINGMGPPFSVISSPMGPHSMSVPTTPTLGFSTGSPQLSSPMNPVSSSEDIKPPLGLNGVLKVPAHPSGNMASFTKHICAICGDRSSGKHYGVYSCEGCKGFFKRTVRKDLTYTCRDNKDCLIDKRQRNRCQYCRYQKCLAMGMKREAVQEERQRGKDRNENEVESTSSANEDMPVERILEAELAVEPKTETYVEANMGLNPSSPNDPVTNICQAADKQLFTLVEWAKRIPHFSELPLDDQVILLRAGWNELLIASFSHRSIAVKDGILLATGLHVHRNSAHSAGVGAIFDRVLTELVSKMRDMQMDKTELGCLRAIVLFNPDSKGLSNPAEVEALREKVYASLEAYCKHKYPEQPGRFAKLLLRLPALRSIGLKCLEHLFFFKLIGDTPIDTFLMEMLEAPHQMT
How it was run: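 Read-out: blue/green (460:530 nm) FRET ratio from cleaved vs uncleaved CCF4 substrate, fitted for gain of signal relative to DMSO. Cells: HEK293T with RXRa-UAS-bla reporter; 16 h compound exposure, 11 concentrations, triplicate.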

[6] = TOX21_TR_RXR_BLA_Agonist_Followup_viability: Viability Assessment in the Tox21 Thyroid Hormone Receptor beta Retinoid X Receptor alpha (RXRa) Agonism Beta-lactamase (BLA) Follow-Up Assay (AID 2283970)
How it was run: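 CellTiter-Glo ATP quantitation as viability read-out in RXRa-bla HEK293T cells (2,500/well, charcoal-stripped 2% FBS medium), 16h compound incubation at 37C. Loss of signal versus DMSO taken as cytotoxicity, analyzed by bidirectional curve fitting.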

[7] = ATG_M_06_XSP1: Attagene TRANS-FACTORIAL Multi-Species (XSP1) HepG2 Assay for M06 Transcription Factor (Internal Marker) (AID 2283790)
How it was run: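 This background-control readout tracks M06 reporter mRNA, measured by RT-PCR and capillary electrophoresis. HepG2 cells transiently carrying the GAL4-UAS reporter panel were dosed for 24 h with 3 nM 6-alpha-fluorotestosterone added for partial AR stimulation; increases were scored relative to DMSO.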

[8] = ATG_M_61_XSP1: Attagene TRANS-FACTORIAL Multi-Species (XSP1) HepG2 Assay for M61 Transcription Factor (Internal Marker) (AID 2283797)
How it was run: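 Background-control readout: reporter transcripts measured by RT-PCR and capillary electrophoresis 24 h after dosing transiently transfected HepG2 multi-reporter cells, with 3 nM 6-alpha-fluorotestosterone present. Fitted in the positive direction relative to DMSO.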

[9] = target: GAL4 Transcription Factor (Internal Marker), GAL4 (gene 855828) (UniProt P04386); assay: ATG_GAL4_XSP2: Attagene TRANS-FACTORIAL Multi-Species (XSP2) HepG2 Assay for GAL4 Transcription Factor (Internal Marker) (AID 2283814);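 also: GAL4 reporter mRNA background control in MRTU transfected cells not a receptor target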
GAL4 Transcription Factor (Internal Marker), GAL4 (gene 855828), sequence (P04386 whole entry, looked up, the tested form may be a part): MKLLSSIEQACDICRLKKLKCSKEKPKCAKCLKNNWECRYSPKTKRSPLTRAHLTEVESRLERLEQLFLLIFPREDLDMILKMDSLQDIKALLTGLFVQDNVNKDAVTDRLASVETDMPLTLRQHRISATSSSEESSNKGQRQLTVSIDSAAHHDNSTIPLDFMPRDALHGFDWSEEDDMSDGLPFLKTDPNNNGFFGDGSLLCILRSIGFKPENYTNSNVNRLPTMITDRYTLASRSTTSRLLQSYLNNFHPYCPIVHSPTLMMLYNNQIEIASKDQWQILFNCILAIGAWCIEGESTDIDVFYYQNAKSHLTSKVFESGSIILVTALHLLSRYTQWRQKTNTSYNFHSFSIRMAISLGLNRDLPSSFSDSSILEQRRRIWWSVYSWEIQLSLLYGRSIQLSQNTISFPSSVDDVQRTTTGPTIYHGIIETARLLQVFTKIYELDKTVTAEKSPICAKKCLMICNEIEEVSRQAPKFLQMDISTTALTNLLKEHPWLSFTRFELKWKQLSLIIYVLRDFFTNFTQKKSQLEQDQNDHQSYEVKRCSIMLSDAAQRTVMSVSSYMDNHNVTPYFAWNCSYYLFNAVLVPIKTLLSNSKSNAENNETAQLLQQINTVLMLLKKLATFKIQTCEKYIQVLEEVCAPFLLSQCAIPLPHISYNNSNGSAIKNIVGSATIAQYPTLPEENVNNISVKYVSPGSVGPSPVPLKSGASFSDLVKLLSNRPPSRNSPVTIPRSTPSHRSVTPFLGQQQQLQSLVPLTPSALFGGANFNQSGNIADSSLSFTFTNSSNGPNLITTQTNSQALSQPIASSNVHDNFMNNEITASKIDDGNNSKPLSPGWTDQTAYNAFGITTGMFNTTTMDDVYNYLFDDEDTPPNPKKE
How it was run: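 Background-control readout: gain-of-signal fitted against DMSO. After 24 h exposure of transfected HepG2 (MRTU, GAL4-UAS reporters; 3 nM 6-alpha-fluorotestosterone, 1.5 nM norgestrel present), transcripts quantified by RT-PCR and capillary electrophoresis fluorescence.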

[10] = target: chicken Estrogen Receptor (ERa), ESR1 (gene 396099) (UniProt P06212); assay: ATG_chERa_XSP2: Attagene TRANS-FACTORIAL Multi-Species (XSP2) HepG2 Assay for chicken Estrogen Receptor (ERa) (AID 2283817);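 also: actives raise reporter signal above DMSO so AC50 reflects ER activation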
chicken Estrogen Receptor (ERa), ESR1 (gene 396099), sequence (P06212 whole entry, looked up, the tested form may be a part): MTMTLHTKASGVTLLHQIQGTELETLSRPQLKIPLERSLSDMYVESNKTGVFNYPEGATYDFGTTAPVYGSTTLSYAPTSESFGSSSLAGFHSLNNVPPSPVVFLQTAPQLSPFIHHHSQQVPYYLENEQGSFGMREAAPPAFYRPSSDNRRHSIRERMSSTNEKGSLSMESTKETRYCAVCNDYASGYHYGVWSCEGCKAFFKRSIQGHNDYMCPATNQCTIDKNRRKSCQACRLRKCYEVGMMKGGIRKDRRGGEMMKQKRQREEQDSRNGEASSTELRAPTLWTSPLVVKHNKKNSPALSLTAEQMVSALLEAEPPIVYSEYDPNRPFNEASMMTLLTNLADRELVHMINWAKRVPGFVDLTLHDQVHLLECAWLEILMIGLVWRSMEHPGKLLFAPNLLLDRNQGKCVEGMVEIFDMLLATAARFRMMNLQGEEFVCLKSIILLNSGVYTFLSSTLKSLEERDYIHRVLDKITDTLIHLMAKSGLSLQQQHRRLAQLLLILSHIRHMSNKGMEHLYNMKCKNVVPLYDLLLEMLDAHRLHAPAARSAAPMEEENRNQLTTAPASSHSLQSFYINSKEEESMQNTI
How it was run: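 Readout: fluorescent reporter-transcript fragments resolved by capillary electrophoresis after RT-PCR and HpaI cut. Chicken ERa-Gal4 fusion in transiently transfected HepG2, dosed for 24 h; activity taken as increase over DMSO baseline.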

[11] = CCTE_Deisenroth_H295R-HTRF_384WELL_ESTRADIOL: CCTE's H295R-HTRF Assay Evaluation of Estradiol Concentration, Deisenroth Lab (AID 2284361; active = hit-call score of the fitted dose curve at least 0.9, where 1 is the maximum; inactive = score below 0.9); settings: actives raise or lower the signal
How it was run: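 Estradiol secreted into medium by H295R adrenocortical cells, quantified by HTRF after 48 h dosing over a nine-point 0.001 - 100 uM final range; gain or loss versus DMSO. Parallel ATP-luminescence viability readout; n=5 experiments.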

[12] = CCTE_Deisenroth_H295R-HTRF_384WELL_TESTOSTERONE: CCTE's H295R-HTRF Assay Evaluation of Testosterone Concentration, Deisenroth Lab (AID 2284373; active = hit-call score of the fitted dose curve at least 0.9, where 1 is the maximum; inactive = score below 0.9); settings: actives raise or lower the signal
How it was run: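 Testosterone secreted into medium was quantified by direct HTRF immunoassay after a 48 h treatment of H295R adrenocortical cells (nine concentrations, 0.001–100 uM final). Gain or loss fitted relative to DMSO; CellTiter-Glo viability read on same plates.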

[13] = CCTE_Deisenroth_H295R-HTRF_384WELL_CTOX: Cytotoxicity Assessment in CCTE's H295R-HTRF Assay, Deisenroth Lab (AID 2284380)
How it was run: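 Luminescent ATP viability readout (CellTiter-Glo 2.0), multiplexed on plates used for hormone sampling, after 48 h chemical exposure. Human H295R cells; final concentrations 0.001–100 uM in nine steps, technical triplicates, five experiments; DMSO baseline.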

Measured: AC50

CC(C)CCCCCCCOC(=O)c1ccccc1C(=O)OCCCCCCCC(C)C
inactive: [1] | THRA (gene 7067) | THRB (gene 7068) [2] | [3] | THRB (gene 7068) [4] | [5] | [6]

CC(=O)c1cc2c(cc1C)C(C)(C)C(C)CC2(C)C (centres undefined)
inactive: [7] | [8] | [9] | [10]

C[C@]12CC[C@H]3[C@@H](CC[C@@]45O[C@@H]4C(O)=C(C#N)C[C@]35C)[C@@H]1CC[C@@H]2O
active: [11] 3.06 µM | [12] 19 µM
inactive: [13]

Source: PubChem BioAssay (EPA / NIEHS)
